Only some compounds are listed: those with a hit (about 3.5% of all), similar ones and a draw of the others.
Pf apPOL block – Pf-apPOL DNA polymerase inhibition. AID 1794808. Recombinant Pf-apPOL, molecular beacon fluorescence, 1.5 h. inhibition, % at 10 µM. 210,000 tested, 0.25% active
mHTT CaM bind – inhibitors of human mutant huntingtin-calmodulin interaction. P42858. AID 1671202. inhibition, % at 15 µM. AlphaScreen His-mHTT/GST-CaM binding, luminescence. 190,000 tested, 3.6% active;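 further: 0% = both proteins with DMSO and 100% = one protein alone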
* = called active by the depositor; i = inactive; · = no result shown; ! = not active in a repeat. No stated cut-off is given here; in the data, active means inhibition above about 50%; inactive means the rest.

SMILES	Pf apPOL block	mHTT CaM bind
COCC(C)(O)CNC(=O)C(C)(C)C (stereo unspecified)	0	1
COc1ccccc1C(=O)N1CCCC(c2ccnc(Nc3ccccc3C)n2)C1 (stereo unspecified)	-5	52*
CCC(C)N(C(=O)c1cccc([N+](=O)[O-])c1)C(C)CC (stereo unspecified)	-1	0
COc1ccc(Cc2cnc(NC(=O)c3ccc(N4CCOCC4)c([N+](=O)[O-])c3)s2)cc1	-3	5
Cc1ccc(CN2C(=O)CCc3c(C)nc(-c4ccncc4)nc32)o1	9	71*
COc1cc(/C=C2\C(=O)NN(c3cccc(Br)c3)C2=O)cc(Cl)c1OC(C)C	-4	84*
COc1cc(C(=O)Nc2ccc(Br)cc2F)c([N+](=O)[O-])cc1OC	-7	-8
COc1cc(/C=N/O)c([N+](=O)[O-])cc1OC	·	i
COc1cc(/C=C2\Sc3ccccc3C2=O)cc([N+](=O)[O-])c1O	0	81*
Cc1cccc(C2=NC3(CCN(CC(=O)NCc4ccc(Cl)cc4)CC3)NC2=O)c1	11	53*
Cn1nc(C(=O)NCc2ccccc2)c2c1CCN(C(=O)C1CCCCC1)C2	-9	85*
CC(C)n1cc(C2=CCN(C(=O)Nc3ccc(Cl)cc3)CC2)c2cccnc21	-7	19
Cc1cc(OCc2nnc(NC(=O)Nc3ccccc3F)s2)ccc1Cl	-1	2
CCn1c(=O)[nH]c2ccc(Br)cc2c1=O	7	5
CCN1CCN(Cc2ccc(NC(=O)C3CCCN(C(=O)c4cccc(C)c4)C3)cc2)CC1 (stereo unspecified)	-7	34
CC(=O)N1c2ccccc2C(N(C(=O)CN2C(=O)c3ccccc3C2=O)c2ccccc2)CC1C (stereo unspecified)	-10	9
O=S1(=O)N=CN(c2ccc(Cl)c(F)c2)c2ncccc21	3	-4
CC(C)c1cc(SCC(=O)N2CCc3ccccc32)ncn1	-12	-6
CC(=O)Nc1ccc(Nc2nc(-c3ccc(Cl)cc3)cs2)cc1	-3	76*
COc1ccc2cc(C3Nc4ccccc4C(=O)N3c3ccccc3)c(Cl)nc2c1 (stereo unspecified)	-11	6
CSc1ccc(C2C3=C(CC(C)(C)CC3=O)Nc3nnnn32)cc1 (stereo unspecified)	-9	-2
O=C(NC1CCCC1)N1CCC2(CC1)Nc1cc(F)ccc1-n1cccc12	-5	29
Cc1cc(C)cc(-n2ccnc2SCC(=O)Nc2cccc(C(F)(F)F)c2)c1	4	52*
Cc1ccc(S(=O)(=O)CCC(=O)Nc2cc(F)ccc2F)cc1	-1	-5
COc1ccc2c(c1)CC(CNC(=O)c1ccccc1Cl)O2 (stereo unspecified)	-1	-1
SMILES	Pf apPOL block	mHTT CaM bind
COc1ccc(NC(=O)Nc2cccc(-c3ccc(N4CCOCC4)nn3)c2)cc1OC	-18	50*
Cc1ccc(F)c(N2CCN(C(=O)c3ccccc3Cl)C(C)C2=O)c1 (stereo unspecified)	0	-7
O=[N+]([O-])c1ccc(O)c(C=Nc2ccc(Nc3ccccc3)cc2)c1	-3	19
O=[N+]([O-])c1c(C(Cl)Cl)nn(-c2ccccc2)c1N1CCCC1	-1	54*
CCOc1ccc(C2C3=C(CC(C)(C)CC3=O)Nc3ncnn32)cc1OC (stereo unspecified)	13	-8
COc1cc(N)ccc1Cc1ccc(N)cc1OC	-2	29
COc1ccccc1CC(=O)N1CC(C)CC(C)C1 (stereo unspecified)	-1	-4
Cc1ccccc1C1CC(c2ccc(F)cc2)Nc2nc(N)nn21 (stereo unspecified)	1	40
O=C(Nc1cccc(C(F)(F)F)c1)c1csc2c1CCCC2	-7	-16
CCOc1ccc(C2C3=C(CCCC3=O)Nc3ncnn32)cc1 (stereo unspecified)	-1	-7
O=C1C(=O)N(Cc2ccc(Cl)cc2)c2ccc(Cl)cc21	-7	78*!
O=C(O)C1CSC(c2cc(Cl)cc(Cl)c2O)N1 (stereo unspecified)	0	91*
Clc1ccccc1C1CC(c2ccco2)n2ncnc2N1 (stereo unspecified)	-8	4
CCc1ccccc1N(CC(=O)Nc1ccccc1C(=O)NC(C)C)S(C)(=O)=O	-3	-1
CC(=O)Nc1ccc2cccc(O)c2n1	-4	100*
CCOC(=O)C1CCN(CCOc2ccc3c(c2)OC(=Cc2ccc(OC)cc2)C3=O)CC1	0	9
COc1ccc(C=C2Oc3c(ccc4c3CN(Cc3cccnc3)CO4)C2=O)c(OC)c1	-5	18
COc1ccc(-c2onc(C)c2C(=O)NCc2c(C)cccc2Cl)cc1	0	1
CCOc1ccccc1-c1nc(-c2ccc3ncn(CC)c3c2)no1	-3	33
O=C(c1ccsc1)N1CC(c2nc(-c3cccc(Cl)c3)no2)C1	1	-4
COc1ccc2c(c1)C(c1ccc3c(c1)OCO3)CC(=O)O2 (stereo unspecified)	-1	33
COc1ccccc1N1CCN(CC(O)COc2ccc(Cl)cc2C)CC1 (stereo unspecified)	21	75*
COc1ccc(Nc2ncc3c(n2)CCN(Cc2cccc(C)c2)C3)c(OC)c1	-8	9
CCc1nc(-c2cn(Cc3ccc(C)cc3)nn2)no1	-2	-16
COc1ccc(C(=O)N2CCCC(c3ccnc(-c4ccccc4)n3)C2)cc1F (stereo unspecified)	-3	4
SMILES	Pf apPOL block	mHTT CaM bind
COc1ccc(S(=O)(=O)N2CCc3nc(NC(=O)c4ccncc4)sc3C2)cc1	0	16
COc1ccc(OC)c(C2C3=C(CC(C)(C)CC3=O)NC3=C2C(=O)c2ccccc23)c1 (stereo unspecified)	-5	41
COc1ccc(C(=O)N2CCC(c3nncn3C)CC2)cn1	-3	2
Cc1ccc(N=Cc2cc(Cl)cc([N+](=O)[O-])c2O)cc1	11	6
COc1ccc(NC(=O)N2CCn3cccc3C2Cc2ccccc2)cc1OC (stereo unspecified)	2	59*
CCCCOc1ccc(Nc2cc(C)nc3ccc(OC)cc23)cc1	-10	61*
COc1ccccc1C1=NN(C(=O)CN2CCCCC2)C(c2cccc(F)c2)C1 (stereo unspecified)	-6	21
Cc1ccc(Oc2ncccc2NC(=O)c2ccc(C(F)(F)F)nc2C)c2c1CCC2	-2	·
Cc1cc(C)cc(C(=O)N2CCC(Cc3nc4cccnc4n3C)C2)c1 (stereo unspecified)	1	8
COC(=O)C12CC3CC(CC(NC(=O)c4ccc(=O)oc4)(C3)C1)C2	66*	14
CCC(=O)Nc1nc(C)c(-c2csc(Nc3cc(C)ccn3)n2)s1	-3	35
COc1ccc(-c2cc(C(F)(F)F)n3nc(C(=O)O)c(Cl)c3n2)cc1	-5	64*
CCOc1cc(C(=O)Nc2cccc(-c3nc4ncccc4o3)c2C)cc(OCC)c1OCC	-4	-3
COc1ccc(NC(=O)CC2(C)NN=C(c3ccccc3)S2)c(OC)c1 (stereo unspecified)	-25	73*
O=C(Nc1cccc(C(F)(F)F)c1)N1CCC2(CC1)Nc1ccccc1-n1cccc12	4	97*
O=C1N(c2ccc(F)cc2)c2ncccc2S(=O)(=O)N1Cc1ccccc1F	3	-2
Cc1[nH]c2ccccc2c1CCN1C(=O)CCC1=O	3	1
Oc1cccc(Nc2nc(-c3ccccn3)cs2)c1	-4	99*
Oc1ccc(F)cc1C1=NNC(c2ccc3c(c2)OCCO3)C1 (stereo unspecified)	1	39

Source: PubChem BioAssay
